Measured values reported in the OligoGym collection.
Also: reference of the scale not given here.

Each sequence was assayed against P2RY8 (assay: pooled miR-30 sensor sort-seq; sequence = guide strand). Conditions: shRNA.
With TTTCACTCAAAGCTCAACCAGT the sensor-assay potency score (higher = more potent) was 0.0389. In the case of TTGAGGACGTCGAAGCAGGTGA, the sensor-assay potency score (higher = more potent) is reported as -0.556. Work on TTCATTACTAAACCATCTCTGT yielded a sensor-assay potency score (higher = more potent) of -0.448. Sequence TTGCTTTCTAGGGTTCAGCTTT has a sensor-assay potency score (higher = more potent) of -0.874. TTTTCCATCTTAAAACATGTGT gave a sensor-assay potency score (higher = more potent) of -0.223. TTGATCATGAAGATGACCGACG showed a sensor-assay potency score (higher = more potent) of -0.289. In the case of TACTGTGAAGATGCTACTCTGA, the sensor-assay potency score (higher = more potent) is reported as -0.29. With TACACGTGGTAGTAGCTCTTGC the sensor-assay potency score (higher = more potent) was -0.559. With TCAACCAGTGAACAGACTGAGT the sensor-assay potency score (higher = more potent) was -1.22. Sequence TGGAACAGTCTAGAGAAGCAGG has a sensor-assay potency score (higher = more potent) of -1.38. TTCAGCTTTGGAACAGTCTAGA was tested, and the sensor-assay potency score (higher = more potent) was -0.295.

These sequences were tested against P4HA2 in the same assay as above. Conditions: shRNA.
Sequence TTGTACCAGAACACAGCTGTAC has a sensor-assay potency score (higher = more potent) of -0.305. In the case of TTATTGGAGACCCACTTGCAGC, the sensor-assay potency score (higher = more potent) is reported as -1.45. TTCTACATCACTCATGTAGTTA was tested, and the sensor-assay potency score (higher = more potent) was -0.685. With TTGCCTGGTACTTGGTTCCTGG the sensor-assay potency score (higher = more potent) was -0.843. In the case of TTAGGTTTTGCGATCTCCTTGA, the sensor-assay potency score (higher = more potent) is reported as 0.73. Work on TATCTCGTCCTCATCAGTGGGG yielded a sensor-assay potency score (higher = more potent) of 0.413. TAATCTTGGAAAGCTTGGCTTC was tested, and the sensor-assay potency score (higher = more potent) was -0.909. In the case of TTAAGAAACGTCGCTAACCTAT, the sensor-assay potency score (higher = more potent) is reported as -0.763. Work on TTTAGGTTTTGCGATCTCCTTG yielded a sensor-assay potency score (higher = more potent) of -0.309. For TTAACGTTTTTTCTCTCTCTTC, the sensor-assay potency score (higher = more potent) was -0.749. TTGCAACCTGTAACAATTCTGC was tested, and the sensor-assay potency score (higher = more potent) was -0.407. In the case of TAGACAGCTAACTCTGCTGCAG, the sensor-assay potency score (higher = more potent) is reported as -0.415.

Each sequence was assayed against P4HB in the same assay as above. Conditions: shRNA.
TTGGCAGTCGAGTCCATCTTGG showed a sensor-assay potency score (higher = more potent) of -1.06. TTTCTTAAAACCATCCAGCGTG showed a sensor-assay potency score (higher = more potent) of -0.457. For TTCACCTCCAAAAATCTTCGGG, the sensor-assay potency score (higher = more potent) was 0.109. In the case of TTGCAGTGACCACACCATGGGG, the sensor-assay potency score (higher = more potent) is reported as -1.18. TTTCTGATCATCGTCTTCCTCC was tested, and the sensor-assay potency score (higher = more potent) was 0.0481. Work on TTCCTGAAGAACTTGATGGTGG yielded a sensor-assay potency score (higher = more potent) of 0.134. Sequence TTGTAATCAATGACCGTCCTGT has a sensor-assay potency score (higher = more potent) of 0.492. TATTTGGAGAACACGTCACTGT showed a sensor-assay potency score (higher = more potent) of -0.00902. Sequence TTTGATAAAGTCCAGCAGGTTC has a sensor-assay potency score (higher = more potent) of -0.96. TTGGAGAACACGTCACTGTTGG showed a sensor-assay potency score (higher = more potent) of 0.0264. Sequence TAGAACTCCACAAAGACGTTTT has a sensor-assay potency score (higher = more potent) of -0.145. TTGACAGGCTGCTTGTCCCAGT gave a sensor-assay potency score (higher = more potent) of -0.656.

These sequences were tested against PAFAH1B2 in the same assay as above. Conditions: shRNA.
ATTTAAACAACAATCTTCCTTG gave a sensor-assay potency score (higher = more potent) of 0.529. Sequence TTAGTCTCCACAAAACATGTCT has a sensor-assay potency score (higher = more potent) of -0.124. TTTCGTGGTTATTTGTTCCTAC gave a sensor-assay potency score (higher = more potent) of 0.14.
